Assay in all cases: PBM; 200 nM protein, PBS
What all share (conditions): dsDNA, one strand shown

Assay [1] deals with SHOX (Homo sapiens, UniProt O15266 103-189).
Assay [2] addresses ALX4 (Homo sapiens, UniProt Q9H161 200-286).
Assay [3] concerns the target T1, PAX4 (Homo sapiens, UniProt O43316 9-242, R200K).
T1 sequence: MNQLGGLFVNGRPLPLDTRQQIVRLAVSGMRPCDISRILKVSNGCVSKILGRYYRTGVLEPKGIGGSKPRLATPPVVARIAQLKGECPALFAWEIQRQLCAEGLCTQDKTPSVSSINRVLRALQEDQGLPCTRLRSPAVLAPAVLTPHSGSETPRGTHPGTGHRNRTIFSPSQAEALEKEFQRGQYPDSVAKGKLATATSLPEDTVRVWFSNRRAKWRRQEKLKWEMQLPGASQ

Assay [4] has as its target PRRX1 (Homo sapiens, UniProt P54821 80-166, F113S).
Assay [5] concerns the target T2, PAX4 (Homo sapiens, UniProt O43316 9-242).
T2 sequence: T1 sequence with K192R

Assay [6] addresses ALX4 (Homo sapiens, UniProt Q9H161 200-286, Q225E).
Assay [7] has as its target ALX1 (Homo sapiens, UniProt Q15699 118-204, L144V).
The target in assay [8] is ALX3 (Homo sapiens, UniProt O95076 139-225, N203Q).
ALX3 (Homo sapiens, UniProt O95076 139-225, N203Q), sequence (O95076 139-225 N203Q): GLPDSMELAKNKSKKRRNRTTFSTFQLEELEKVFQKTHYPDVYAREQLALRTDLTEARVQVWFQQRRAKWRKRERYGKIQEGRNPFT
In assay [9] the target is T3, PAX4 (Homo sapiens, UniProt O43316 9-242, R200Q).
T3 sequence: T1 sequence with K192Q

For assay [10], the target named is SHOX (Homo sapiens, UniProt O15266 103-189, R173C).
SHOX (Homo sapiens, UniProt O15266 103-189, R173C), sequence (O15266 103-189 R173C): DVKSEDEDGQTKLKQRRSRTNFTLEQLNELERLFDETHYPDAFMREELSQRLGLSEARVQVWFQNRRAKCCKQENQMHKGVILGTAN
The target in assay [11] is ALX1 (Homo sapiens, UniProt Q15699 118-204, L144R).
ALX1 (Homo sapiens, UniProt Q15699 118-204, L144R), sequence (Q15699 118-204 L144R): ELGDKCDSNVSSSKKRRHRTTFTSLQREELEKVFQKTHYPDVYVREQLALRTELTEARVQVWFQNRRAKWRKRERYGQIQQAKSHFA
For assay [12], the target named is T4, PAX4 (Homo sapiens, UniProt O43316 9-242, F177V).
T4 sequence: T1 sequence with F169V, K192R

For assay [13], the target named is ALX3 (Homo sapiens, UniProt O95076 139-225).
ALX3 (Homo sapiens, UniProt O95076 139-225), sequence (O95076 139-225): as the sequence (O95076 139-225 N203Q) above, with Q65N counted along it
The target of assay [14] is T5, PAX4 (Homo sapiens, UniProt O43316 9-242, F177Y).
T5 sequence: T1 sequence with F169Y, K192R

Assay [15] addresses PROP1 (Homo sapiens, UniProt O75360 56-141).
Assay [16] addresses PROP1 (Homo sapiens, UniProt O75360 56-141, R99H).
In assay [17] the target is ALX3 (Homo sapiens, UniProt O95076 139-225, L168Q).
ALX3 (Homo sapiens, UniProt O95076 139-225, L168Q), sequence (O95076 139-225 L168Q): as the sequence (O95076 139-225 N203Q) above, with L30Q, Q65N counted along it
Assay [18] has as its target ALX3 (Homo sapiens, UniProt O95076 139-225, L168V).
The target of assay [19] is PROP1 (Homo sapiens, UniProt O75360 56-141, F88S).
PROP1 (Homo sapiens, UniProt O75360 56-141, F88S), sequence (O75360 56-141 F88S): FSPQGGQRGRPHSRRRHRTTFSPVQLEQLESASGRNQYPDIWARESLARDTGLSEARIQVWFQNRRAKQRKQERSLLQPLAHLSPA
In assay [20] the target is T6, PAX4 (Homo sapiens, UniProt O43316 9-242, R227W).
T6 sequence: T1 sequence with K192R, R219W

Assay [21] deals with ALX1 (Homo sapiens, UniProt Q15699 118-204).
ALX1 (Homo sapiens, UniProt Q15699 118-204), sequence (Q15699 118-204): as the sequence (Q15699 118-204 L144R) above, with R27L counted along it
Assay [22] deals with ALX3 (Homo sapiens, UniProt O95076 139-225, N203S).
ALX3 (Homo sapiens, UniProt O95076 139-225, N203S), sequence (O95076 139-225 N203S): as the sequence (O95076 139-225 N203Q) above, with Q65S counted along it
For assay [23], the target named is PRRX1 (Homo sapiens, UniProt P54821 80-166).
PRRX1 (Homo sapiens, UniProt P54821 80-166), sequence (P54821 80-166): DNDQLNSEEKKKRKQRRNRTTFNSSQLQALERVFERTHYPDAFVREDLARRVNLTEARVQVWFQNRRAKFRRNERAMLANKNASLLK
Assay [24] deals with MSX2 (Homo sapiens, UniProt P35548 130-214, R199I).
MSX2 (Homo sapiens, UniProt P35548 130-214, R199I), sequence (P35548 130-214 R199I): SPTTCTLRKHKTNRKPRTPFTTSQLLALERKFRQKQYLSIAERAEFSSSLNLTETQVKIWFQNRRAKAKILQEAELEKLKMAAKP
Assay [25] concerns the target MSX2 (Homo sapiens, UniProt P35548 130-214).
Assay [26] deals with MSX2 (Homo sapiens, UniProt P35548 130-214, F161Y).
MSX2 (Homo sapiens, UniProt P35548 130-214, F161Y), sequence (P35548 130-214 F161Y): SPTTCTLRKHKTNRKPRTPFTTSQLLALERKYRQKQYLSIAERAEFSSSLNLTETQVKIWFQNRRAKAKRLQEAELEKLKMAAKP
The target of assay [27] is HOXA2 (Homo sapiens, UniProt O43364 129-215, R185T).
HOXA2 (Homo sapiens, UniProt O43364 129-215, R185T), sequence (O43364 129-215 R185T): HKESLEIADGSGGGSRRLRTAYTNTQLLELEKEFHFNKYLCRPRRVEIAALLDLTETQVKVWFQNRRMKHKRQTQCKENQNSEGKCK
Assay [28] addresses HOXA2 (Homo sapiens, UniProt O43364 129-215, R185K).
The target in assay [29] is HOXA2 (Homo sapiens, UniProt O43364 129-215, Y150S).
HOXA2 (Homo sapiens, UniProt O43364 129-215, Y150S), sequence (O43364 129-215 Y150S): as the sequence (O43364 129-215 R185T) above, with Y22S, T57R counted along it
Assay [30] deals with HOXA2 (Homo sapiens, UniProt O43364 129-215).
HOXA2 (Homo sapiens, UniProt O43364 129-215), sequence (O43364 129-215): as the sequence (O43364 129-215 R185T) above, with T57R counted along it

Substitutions are numbered along the chain they refer to.

SHOX (Homo sapiens, UniProt O15266 103-189), sequence (O15266 103-189): as the sequence (O15266 103-189 R173C) above, with C71R counted along it
MSX2 (Homo sapiens, UniProt P35548 130-214), sequence (P35548 130-214): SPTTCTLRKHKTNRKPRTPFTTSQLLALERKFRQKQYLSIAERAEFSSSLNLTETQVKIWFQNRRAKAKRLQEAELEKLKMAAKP
ALX1 (Homo sapiens, UniProt Q15699 118-204, L144V), sequence (Q15699 118-204 L144V): as the sequence (Q15699 118-204 L144R) above, with R27V counted along it
ALX4 (Homo sapiens, UniProt Q9H161 200-286), sequence (Q9H161 200-286): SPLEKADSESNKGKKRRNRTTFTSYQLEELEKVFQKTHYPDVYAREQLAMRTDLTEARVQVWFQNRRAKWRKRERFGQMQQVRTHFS
PROP1 (Homo sapiens, UniProt O75360 56-141, R99H), sequence (O75360 56-141 R99H): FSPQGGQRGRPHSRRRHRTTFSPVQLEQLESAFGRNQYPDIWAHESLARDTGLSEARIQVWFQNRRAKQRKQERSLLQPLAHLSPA
ALX4 (Homo sapiens, UniProt Q9H161 200-286, Q225E), sequence (Q9H161 200-286 Q225E): as the sequence (Q9H161 200-286) above, with Q26E counted along it
HOXA2 (Homo sapiens, UniProt O43364 129-215, R185K), sequence (O43364 129-215 R185K): as the sequence (O43364 129-215 R185T) above, with T57K counted along it
PROP1 (Homo sapiens, UniProt O75360 56-141), sequence (O75360 56-141): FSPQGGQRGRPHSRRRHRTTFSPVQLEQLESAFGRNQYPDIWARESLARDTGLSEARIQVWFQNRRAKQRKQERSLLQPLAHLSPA
PRRX1 (Homo sapiens, UniProt P54821 80-166, F113S), sequence (P54821 80-166 F113S): as the sequence (P54821 80-166) above, with F34S counted along it
ALX3 (Homo sapiens, UniProt O95076 139-225, L168V), sequence (O95076 139-225 L168V): as the sequence (O95076 139-225 N203Q) above, with L30V, Q65N counted along it

In the case of CTAATTTA, the binding signal with SHOX [1] was 11.5 upbm affinity estimate (log intensity, higher = more binding, comparable within an allelic series); with ALX4 [2] it was 13.7 upbm affinity estimate (log intensity, higher = more binding, comparable within an allelic series); with PAX4 [3], 11.7 upbm affinity estimate (log intensity, higher = more binding, comparable within an allelic series); in the assay with PRRX1 [4] it was 11.1 upbm affinity estimate (log intensity, higher = more binding, comparable within an allelic series); with PAX4 [5], 12.3 upbm affinity estimate (log intensity, higher = more binding, comparable within an allelic series); with ALX4 [6], 12.6 upbm affinity estimate (log intensity, higher = more binding, comparable within an allelic series). Moreover, the binding signal with ALX1 [7] is 11.4 upbm affinity estimate (log intensity, higher = more binding, comparable within an allelic series); with ALX3 [8], 8.44 upbm affinity estimate (log intensity, higher = more binding, comparable within an allelic series); with PAX4 [9] it was 11.9 upbm affinity estimate (log intensity, higher = more binding, comparable within an allelic series); in the assay with SHOX [10], 9.2 upbm affinity estimate (log intensity, higher = more binding, comparable within an allelic series); with ALX1 [11], 11.1 upbm affinity estimate (log intensity, higher = more binding, comparable within an allelic series); with PAX4 [12], 10.6 upbm affinity estimate (log intensity, higher = more binding, comparable within an allelic series). In addition, the binding signal with ALX3 [13] was 12.3 upbm affinity estimate (log intensity, higher = more binding, comparable within an allelic series); with PAX4 [14] it was 11 upbm affinity estimate (log intensity, higher = more binding, comparable within an allelic series); with PROP1 [15], 11 upbm affinity estimate (log intensity, higher = more binding, comparable within an allelic series); with PROP1 [16], 10.8 upbm affinity estimate (log intensity, higher = more binding, comparable within an allelic series); with ALX3 [17] it was 10.2 upbm affinity estimate (log intensity, higher = more binding, comparable within an allelic series); with ALX3 [18], 9.6 upbm affinity estimate (log intensity, higher = more binding, comparable within an allelic series). The binding signal in the assay with PROP1 [19] was 7.64 upbm affinity estimate (log intensity, higher = more binding, comparable within an allelic series); with PAX4 [20], 11 upbm affinity estimate (log intensity, higher = more binding, comparable within an allelic series); with ALX1 [21] it was 12.1 upbm affinity estimate (log intensity, higher = more binding, comparable within an allelic series); in the assay with ALX3 [22] it was 8.54 upbm affinity estimate (log intensity, higher = more binding, comparable within an allelic series); with PRRX1 [23] it was 13.3 upbm affinity estimate (log intensity, higher = more binding, comparable within an allelic series).

As for CGGACAGC, the binding signal is 7.13 upbm affinity estimate (log intensity, higher = more binding, comparable within an allelic series) with SHOX [1]; 9.47 upbm affinity estimate (log intensity, higher = more binding, comparable within an allelic series) in the assay with PAX4 [3]; 9.43 upbm affinity estimate (log intensity, higher = more binding, comparable within an allelic series) in the assay with PAX4 [5]; 9.52 upbm affinity estimate (log intensity, higher = more binding, comparable within an allelic series) with MSX2 [24]; 6.29 upbm affinity estimate (log intensity, higher = more binding, comparable within an allelic series) with ALX1 [7]; 9.47 upbm affinity estimate (log intensity, higher = more binding, comparable within an allelic series) in the assay with PAX4 [9]. In addition, the binding signal is 7.17 upbm affinity estimate (log intensity, higher = more binding, comparable within an allelic series) with SHOX [10]; 6.43 upbm affinity estimate (log intensity, higher = more binding, comparable within an allelic series) in the assay with ALX1 [11]; 9.4 upbm affinity estimate (log intensity, higher = more binding, comparable within an allelic series) with PAX4 [12]; 9.55 upbm affinity estimate (log intensity, higher = more binding, comparable within an allelic series) in the assay with MSX2 [25]; 9.46 upbm affinity estimate (log intensity, higher = more binding, comparable within an allelic series) with PAX4 [14]; 9.53 upbm affinity estimate (log intensity, higher = more binding, comparable within an allelic series) in the assay with MSX2 [26]. Besides, the binding signal with PAX4 [20] was 9.46 upbm affinity estimate (log intensity, higher = more binding, comparable within an allelic series); in the assay with ALX1 [21] it was 6.5 upbm affinity estimate (log intensity, higher = more binding, comparable within an allelic series).

Take AATTAGAG: the binding signal with SHOX [1] is 11.6 upbm affinity estimate (log intensity, higher = more binding, comparable within an allelic series); in the assay with PAX4 [3] it was 11.7 upbm affinity estimate (log intensity, higher = more binding, comparable within an allelic series); with PAX4 [5], 12.2 upbm affinity estimate (log intensity, higher = more binding, comparable within an allelic series); with MSX2 [24], 12.1 upbm affinity estimate (log intensity, higher = more binding, comparable within an allelic series); with PAX4 [9] it was 12 upbm affinity estimate (log intensity, higher = more binding, comparable within an allelic series); with SHOX [10], 9.13 upbm affinity estimate (log intensity, higher = more binding, comparable within an allelic series). The binding signal is 10.4 upbm affinity estimate (log intensity, higher = more binding, comparable within an allelic series) with PAX4 [12]; 13.3 upbm affinity estimate (log intensity, higher = more binding, comparable within an allelic series) in the assay with MSX2 [25]; 10.9 upbm affinity estimate (log intensity, higher = more binding, comparable within an allelic series) with PAX4 [14]; 13.1 upbm affinity estimate (log intensity, higher = more binding, comparable within an allelic series) in the assay with MSX2 [26]; 10.8 upbm affinity estimate (log intensity, higher = more binding, comparable within an allelic series) in the assay with PAX4 [20].

In the case of CCTTGCCC, the binding signal with SHOX [1] was 7.09 upbm affinity estimate (log intensity, higher = more binding, comparable within an allelic series); in the assay with HOXA2 [27] it was 7.28 upbm affinity estimate (log intensity, higher = more binding, comparable within an allelic series); in the assay with SHOX [10] it was 7.14 upbm affinity estimate (log intensity, higher = more binding, comparable within an allelic series); with HOXA2 [28] it was 10.4 upbm affinity estimate (log intensity, higher = more binding, comparable within an allelic series); with HOXA2 [29], 10.4 upbm affinity estimate (log intensity, higher = more binding, comparable within an allelic series); in the assay with HOXA2 [30], 7.27 upbm affinity estimate (log intensity, higher = more binding, comparable within an allelic series).

These data come from publication PMC11006913.
